# Data from PubChem BioAssay.
# Activity calls are given as the source filed them.
# Tests used:
# Albumin (Bos taurus) = Albumin (Bos taurus) (UniProt P02769); experiment: compounds binding labelled BSA control protein – biochemical, small-molecule microarray, Alexa647 label, 635/667 nm fluorescence, artefact control for SMM control protein annotation, profiling panel (AID 1118); settings: BSA-A647 binding, fluorescence 635 nm, higher = more signal;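 also: score merges 667 nm emission intensity and signal-to-noise per printed compound spot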
# [1] = probe aXIP binding to arrayed compounds – biochemical, NeuroSMM set, 635/667 nm fluorescence, primary screen (AID 1119); settings: small-molecule microarray, higher = more signal, called active from +8 up or from −8 down;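 also: probe is the protein aXip251-270 applied at 1 µg/mL to compound-printed slides; binding of probe to printed compounds measured as 667 nm fluorescence plus signal to noise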
# [2] = probe aNOTCH3 binding on compound microarray – biochemical, small-molecule microarray, 635/667 nm fluorescence, primary screen (AID 1120); settings: higher = more signal;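 also: probe is a biotin-tagged antibody raised against NOTCH3 rather than NOTCH3 protein; score merges spot fluorescence near 667 nm with spot signal to noise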
# [3] = probe aNOTCH2 binding on compound microarray – biochemical, small-molecule microarray, 635/667 nm fluorescence, primary screen (AID 1121); settings: higher = more signal;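 also: score merges feature fluorescence read at 667 nm with its signal to noise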
# [4] = target: Carbonic anhydrase 2 (Homo sapiens) (UniProt P00918); experiment: compounds binding carbonic anhydrase 2 – biochemical, small-molecule microarray, Alexa647-labelled CAII, profiling panel (AID 1122); settings: CAII-A647 binding fluorescence, higher = more signal
# [5] = COS7 lysate on small-molecule microarray, probe aHis, 635 nm (AID 1123); settings: COS7 cell lysate, fluorescence, higher = more signal;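 also: z-score combines 667nm fluorescence intensity with signal-to-noise per printed compound spot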
# [6] = probe aLAP1 signal on lysate-treated microarray – cell lysate, small-molecule microarray, COS7 lysate, primary screen (AID 1124); settings: probe aLAP1, fluorescence, higher = more signal;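 also: lysate comes from COS7 cells expressing LAP1 and is applied at 0.3 µg/mL; score merges spot fluorescence near 667 nm with signal-to-noise over triplicate slides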
# Sam68 (KHDRBS1) = experiment: compounds binding KHDRBS1 protein – biochemical, small-molecule microarray, 635 nm fluorescence, primary screen (AID 1125); settings: higher = more signal;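 also: score merges 667 nm channel intensity with signal to noise over triplicate slides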
# [7] = tested on: Chordin-like protein 2 (CHRDL2); experiment: compounds binding chordin-like 2 – biochemical, small-molecule microarray, 635 nm fluorescence, primary screen (AID 1126); settings: fluorescence 635 nm, higher = more signal;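 also: printed compound slides probed with Chrdl2 protein at 4 µg/mL for 1 h at 4 C; score merges 667 nm emission intensity with signal to noise over three replicate slides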
# [8] = target: Concanavalin-A (Canavalia ensiformis) (UniProt P02866); experiment: compounds binding concanavalin A lectin – biochemical, small-molecule microarray, Alexa647 label, 635 nm, artefact control for SMM control protein annotation, primary screen (AID 1127); settings: ConA-A647 binding fluorescence, higher = more signal;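 also: z combines 667 nm emission intensity with signal-to-noise across three replicate slides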
# [9] = compounds binding Alexa647 anti-His antibody – biochemical, small-molecule microarray, 635 nm fluorescence, artefact control for SMM control protein annotation, primary screen (AID 1128); settings: higher = more signal;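 also: score merges feature fluorescence with signal-to-noise for each printed compound spot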
# [10] = tested on: Human papillomavirus type 1a E7 protein (residues 1-88); experiment: HPV1a E7 small-molecule binders, primary screen, biochemical, small-molecule microarray, residues 1-88, 635 nm (AID 1129); settings: small-molecule microarray binding, fluorescence 635 nm; higher = more signal
# [11] = target: Focal adhesion kinase 1 (Homo sapiens) (UniProt Q05397); experiment: PTK2 protein binding on printed compound slides – biochemical, small-molecule microarray, 635/667 nm fluorescence, BSA, DTT, primary screen (AID 1130); settings: 635 nm fluorescence, higher = more signal;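 also: composite of spot emission at 667 nm and signal to noise over triplicate slides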
# [12] = tested on: Fibrinogen (Alexa647-labelled); experiment: Alexa647-fibrinogen binding to printed small molecules – biochemical, small-molecule microarray, 635/667 nm fluorescence, artefact control for SMM control-protein annotation, profiling panel (AID 1131); settings: fibrinogen-A647 binding fluorescence, higher = more signal;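 also: z-score merges 667 nm fluorescence with per-spot signal-to-noise over triplicate slides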
# [13] = target: Follistatin (Homo sapiens) (UniProt P19883); experiment: FST protein binding to printed compounds – biochemical, small-molecule microarray, 635/667 nm fluorescence, primary screen (AID 1132); settings: 635 nm fluorescence, higher = more signal
# [14] = target: Fibroblast growth factor 2 (Homo sapiens) (UniProt P09038); experiment: basic fibroblast growth factor binding to printed compounds – biochemical, small-molecule microarray, 635/667 nm fluorescence, primary screen (AID 1133); settings: FGF2, fluorescence 635/667, higher = more signal
# [15] = JC-1 mitochondrial potential readout, lung cancer cells – cell-based, A549, JC-1 fluorescence, basal, 24 h, 100 nL, profiling panel (AID 1138); settings: higher = more signal;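 also: A549 lung adenocarcinoma cells under basal conditions with no added stimulus; test concentration not given here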
# Lefty1 = Lefty1 protein binding to printed compounds – biochemical, small-molecule microarray, 635/667 nm fluorescence, primary screen (AID 1139); settings: fluorescence 635/667, higher = more signal
# [16] = tested on: wheat germ agglutinin (Triticum aestivum), Alexa647-labelled; experiment: Alexa647-WGA lectin binding to printed small molecules – biochemical, small-molecule microarray, 635/667 nm fluorescence, artefact control for SMM control-protein annotation, profiling panel (AID 1140); settings: WGA-A647 binding, 635 nm fluorescence, higher = more signal;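 also: score merges 667 nm feature emission with signal to noise over triplicate slides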
# [17] = target: Luciferin 4-monooxygenase (Photinus pyralis) (UniProt P08659); experiment: inhibition of purified Photinus pyralis luciferase – biochemical, luminescence, purified enzyme, 2006 set, primary screen (AID 1141); settings: purified firefly luciferase, SteadyGlo luminescence, 30 min; higher = more signal, called active from +8 up or from −8 down;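 also: cell-free assay with purified firefly luciferase at 100 ng per well in PBS; test concentration not given here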
# Chain of Luciferin 4-monooxygenase (Photinus pyralis) (P08659 whole entry, looked up): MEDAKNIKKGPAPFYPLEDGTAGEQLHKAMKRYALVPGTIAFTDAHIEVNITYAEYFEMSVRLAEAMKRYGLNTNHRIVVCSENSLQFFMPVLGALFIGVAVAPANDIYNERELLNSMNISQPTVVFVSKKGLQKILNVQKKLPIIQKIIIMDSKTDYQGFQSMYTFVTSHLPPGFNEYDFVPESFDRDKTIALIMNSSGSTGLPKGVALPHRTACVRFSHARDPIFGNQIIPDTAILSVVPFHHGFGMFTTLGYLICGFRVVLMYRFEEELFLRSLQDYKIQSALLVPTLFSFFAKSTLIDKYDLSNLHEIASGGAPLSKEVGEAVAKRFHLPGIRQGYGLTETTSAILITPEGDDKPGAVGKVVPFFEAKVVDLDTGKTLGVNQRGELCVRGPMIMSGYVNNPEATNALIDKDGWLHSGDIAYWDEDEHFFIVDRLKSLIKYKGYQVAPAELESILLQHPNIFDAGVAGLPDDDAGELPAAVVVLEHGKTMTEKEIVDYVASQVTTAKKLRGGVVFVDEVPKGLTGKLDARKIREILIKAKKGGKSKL
# Chain of Follistatin (Homo sapiens) (P19883 whole entry, looked up): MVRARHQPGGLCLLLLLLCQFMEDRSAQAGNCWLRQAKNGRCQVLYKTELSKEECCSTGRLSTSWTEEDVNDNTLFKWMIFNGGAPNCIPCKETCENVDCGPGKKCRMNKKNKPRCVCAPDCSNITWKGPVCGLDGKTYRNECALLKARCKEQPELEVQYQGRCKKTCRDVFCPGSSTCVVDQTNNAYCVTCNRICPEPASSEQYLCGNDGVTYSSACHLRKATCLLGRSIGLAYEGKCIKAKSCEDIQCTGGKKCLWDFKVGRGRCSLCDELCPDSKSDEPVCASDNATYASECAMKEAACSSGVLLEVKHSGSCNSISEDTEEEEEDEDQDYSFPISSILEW
# Chain of Focal adhesion kinase 1 (Homo sapiens) (Q05397 whole entry, looked up): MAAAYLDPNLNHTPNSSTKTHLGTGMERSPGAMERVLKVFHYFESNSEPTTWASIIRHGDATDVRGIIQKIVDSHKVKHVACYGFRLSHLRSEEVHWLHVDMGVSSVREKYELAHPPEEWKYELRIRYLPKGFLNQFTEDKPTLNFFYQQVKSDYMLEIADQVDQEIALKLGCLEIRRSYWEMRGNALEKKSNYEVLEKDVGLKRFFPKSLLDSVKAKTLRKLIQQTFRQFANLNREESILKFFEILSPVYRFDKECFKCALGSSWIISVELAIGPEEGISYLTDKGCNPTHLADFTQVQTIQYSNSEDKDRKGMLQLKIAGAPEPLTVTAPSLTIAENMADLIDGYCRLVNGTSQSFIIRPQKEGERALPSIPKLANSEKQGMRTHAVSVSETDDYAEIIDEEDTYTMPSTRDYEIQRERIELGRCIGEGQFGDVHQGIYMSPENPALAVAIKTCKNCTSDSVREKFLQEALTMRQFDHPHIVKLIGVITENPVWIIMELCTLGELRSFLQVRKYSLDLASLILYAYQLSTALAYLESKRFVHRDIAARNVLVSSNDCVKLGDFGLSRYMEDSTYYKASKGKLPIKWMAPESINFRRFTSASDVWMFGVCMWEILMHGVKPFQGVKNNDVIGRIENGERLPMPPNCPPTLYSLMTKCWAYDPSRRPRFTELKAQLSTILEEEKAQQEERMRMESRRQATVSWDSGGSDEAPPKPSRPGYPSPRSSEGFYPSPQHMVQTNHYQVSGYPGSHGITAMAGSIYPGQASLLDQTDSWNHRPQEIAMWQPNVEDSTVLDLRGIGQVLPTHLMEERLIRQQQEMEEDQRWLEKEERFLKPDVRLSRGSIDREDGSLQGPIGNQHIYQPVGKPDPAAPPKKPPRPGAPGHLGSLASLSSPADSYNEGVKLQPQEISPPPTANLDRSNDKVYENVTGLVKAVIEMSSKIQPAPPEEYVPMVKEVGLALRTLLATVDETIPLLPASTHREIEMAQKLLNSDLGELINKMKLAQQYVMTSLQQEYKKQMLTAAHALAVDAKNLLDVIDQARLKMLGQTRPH
# Chain of Albumin (Bos taurus) (P02769 whole entry, looked up): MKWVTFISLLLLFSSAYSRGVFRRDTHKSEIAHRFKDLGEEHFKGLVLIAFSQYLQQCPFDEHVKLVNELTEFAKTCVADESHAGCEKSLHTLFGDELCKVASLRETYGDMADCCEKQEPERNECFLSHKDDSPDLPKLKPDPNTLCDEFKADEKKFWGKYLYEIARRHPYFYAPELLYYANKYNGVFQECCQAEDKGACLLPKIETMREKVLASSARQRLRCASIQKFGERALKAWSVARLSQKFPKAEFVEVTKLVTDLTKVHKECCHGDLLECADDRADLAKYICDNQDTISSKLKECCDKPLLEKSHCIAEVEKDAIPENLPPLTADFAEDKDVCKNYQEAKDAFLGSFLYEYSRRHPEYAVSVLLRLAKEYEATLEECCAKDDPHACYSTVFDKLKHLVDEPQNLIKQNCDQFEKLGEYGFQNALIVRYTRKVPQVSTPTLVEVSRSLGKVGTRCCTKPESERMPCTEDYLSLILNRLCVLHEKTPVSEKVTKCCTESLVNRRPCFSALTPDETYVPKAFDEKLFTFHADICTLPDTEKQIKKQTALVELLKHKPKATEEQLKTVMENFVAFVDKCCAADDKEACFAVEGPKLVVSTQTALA
# Chain of Fibroblast growth factor 2 (Homo sapiens) (P09038 whole entry, looked up): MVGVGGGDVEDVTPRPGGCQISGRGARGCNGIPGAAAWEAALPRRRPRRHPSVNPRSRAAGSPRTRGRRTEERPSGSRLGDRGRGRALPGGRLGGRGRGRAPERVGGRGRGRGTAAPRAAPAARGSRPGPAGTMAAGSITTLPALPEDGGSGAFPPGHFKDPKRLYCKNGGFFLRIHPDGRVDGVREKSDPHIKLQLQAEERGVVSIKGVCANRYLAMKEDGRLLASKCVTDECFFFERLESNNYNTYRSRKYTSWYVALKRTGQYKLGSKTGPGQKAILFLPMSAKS
# Chain of Concanavalin-A (Canavalia ensiformis) (P02866 whole entry, looked up): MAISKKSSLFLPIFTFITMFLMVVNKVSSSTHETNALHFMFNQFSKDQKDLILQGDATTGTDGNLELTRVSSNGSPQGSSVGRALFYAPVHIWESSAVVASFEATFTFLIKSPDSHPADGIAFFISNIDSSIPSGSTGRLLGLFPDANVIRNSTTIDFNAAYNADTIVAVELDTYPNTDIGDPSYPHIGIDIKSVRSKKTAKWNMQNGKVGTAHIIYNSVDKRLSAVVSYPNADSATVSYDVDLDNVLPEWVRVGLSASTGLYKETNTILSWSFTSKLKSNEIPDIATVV
SMILES,composite z-score (Albumin (Bos taurus)),composite Z-score [1],composite z-score [2],composite z-score [3],composite z-score [4],composite z-score [5],composite z-score [6],composite z-score (Sam68 (KHDRBS1)),composite z-score [7],composite z-score [8],composite z-score [9],composite z-score [10],composite z-score [11],composite z-score [12],composite z-score [13],composite z-score [14],z-score [15],composite z-score (Lefty1),composite z-score [16],z-score [17]
CC(C)N1CC=CC23O[C@@H]4/C=C\CCCOC(=O)C4[C@H]2C(=O)N(CCCO)[C@@H]3C1=O (stereo not given in full),-1.17,1.73 (inactive),-0.249,-0.125,0.962,-0.0009,-0.745,-0.594,-1.72,-0.564,-0.936,-1.26,-0.134,-1.72,-0.995,-1.23,1.25,-1.42,-0.965,-1.38 (inactive)
CC(=O)NCCCC[C@@H]1NC(=O)[C@@H]2C[C@H](C(=O)O)[C@H](c3cccc(OCCO)c3)N2C1=O,-1.33,0.274 (inactive),-0.126,-0.146,0.276,0.348,0.0927,1.34,1.31,1.15,2,1.07,0.341,0.041,1.35,1.73,1.2,1.42,0.795,-1.16 (inactive)
CC(C)(C)OC(=O)CC[C@@]1(C(=O)N2CCOCC2)N=C(c2ccc(OCCCO)cc2)O[C@@H]1c1ccccc1,1.01,-0.0503 (inactive),0.0927,-0.0017,0.904,3.76,0.599,1.31,-1.26,0.962,3.83,1.25,0.217,0.938,1.33,0.324,2.16,-0.508,1.54,-1.99 (inactive)
C=CCNC(=O)[C@@H]1[C@H]2C(=O)O[C@H](c3ccccc3)[C@H](c3ccccc3)N2[C@H](c2ccc(O)cc2)[C@@]12C(=O)Nc1ccc(C#Cc3ccc(OC)cc3)cc12,0.29,0.422 (inactive),0.0563,-0.0451,0.31,0.928,0.482,1.32,-0.0134,1.12,1.11,1.2,0.552,0.924,1.03,0.363,-1.18,0.849,1.14,-0.968 (inactive)
CCOC(=O)C[C@H]1[C@H](OC(=O)c2ccc(-c3ccccc3)cc2)[C@@H](NC(=O)C2CCCCC2)c2cc(OCCCO)ccc2N1C(=O)c1ccc2ccccc2n1,0.821,-0.0871 (inactive),0.0179,0.0055,-0.252,0.915,0.243,1.3,-0.625,0.814,0.549,1.14,0.347,0.433,0.349,-0.243,1.14,0.0309,0.388,-0.784 (inactive)
